Assay results: PubChem BioAssay
Some of the results follow. Activity calls are given as the source filed them.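 The calls were made as follows, unless noted: active = GFP response above 150% of the DMSO level; inconclusive = fewer than 70 events counted for a yeast strain; inactive = the rest.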

What was measured:
[1] = RPL19A-GFP modulators, yeast TOR pathway, confirmation, cell-based, S. cerevisiae, flow cytometry, cherry picks, mother/daughter gates (AID 2270;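 active = GFP response below 50% of the DMSO control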); conditions: S. cerevisiae RPL19A-GFP strain, 3 h, at 10 µM, stronger effect = lower value, 100 = same GFP as DMSO wells
[2] = LAP4-GFP expression modulators in yeast, confirmation, cell-based, cherry picks, flow cytometry, mother/daughter gates (AID 2271;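 active = GFP response above 150% of the DMSO control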;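 also: ratio of sample to DMSO plate mean so 100% equals DMSO level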); conditions: S. cerevisiae LAP4-GFP strain, 3 h, at 10 µM, stronger effect = higher value, 100 means same as DMSO control
[3] = modulators of MEP2-GFP levels in yeast, confirmation, S. cerevisiae, flow cytometry GFP, cherry picks (AID 2272;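 active = GFP response above 150% of the DMSO control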;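 also: ratio of well signal to plate DMSO mean so 100% equals DMSO level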); conditions: S. cerevisiae MEP2-GFP strain, 3 h, at 10 µM, stronger effect = higher value
[4] = AGP1-GFP expression modulators, hit retest, confirmation, cell-based, flow cytometry, S. cerevisiae, cherry picks (AID 2273);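 also: median GFP channel fluorescence over the whole cell population gate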; conditions: S. cerevisiae AGP1-GFP strain, 3 h, at 10 µM
[5] = modulators of CIT2-GFP expression in yeast, confirmation, S. cerevisiae, GFP fusion, cherry picks, mother/daughter gates (AID 2274); conditions: S. cerevisiae CIT2-GFP strain, flow cytometry, 3 h, at 10 µM, stronger effect = higher value
[6] = compound autofluorescence in yeast s288c, dose response, artefact control for yeast TOR pathway GFP screen, s288c strain (AID 2757;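 active = fluorescence span over the dose series, or activity score, above about 33, limit read from the data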;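 also: thousands of bead-calibrated equivalent soluble fluorophore molecules from median cell fluorescence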); conditions: S. cerevisiae s288c, 520 nm autofluorescence, flow cytometry, 3 h; at 33 µM; stronger effect = higher value; zero means same as solvent-only cells
[7] = measured here: daughter cell gate
[8] = measured here: mother cell gate
[9] = measured here: daughter cell gate response
[10] = measured here: mother cell gate response

| SMILES | GFP response vs DMSO [1] | GFP response vs DMSO [1, 7] [%] | GFP response vs DMSO [1, 8] [%] | GFP response relative to DMSO [2] | GFP response relative to DMSO [2, 9] [%] | GFP response relative to DMSO [2, 10] [%] | GFP response vs DMSO [3] | GFP response, % of DMSO [4] | GFP response, % of DMSO [5] | GFP response, % of DMSO [5, 7] [%] | GFP response, % of DMSO [5, 8] [%] | fluorescence change (kMESF span) [6] |
| --- | --- | --- | --- | --- | --- | --- | --- | --- | --- | --- | --- | --- |
| Oc1ccc2ccccc2c1N=Nc1nccs1 | 101% (inactive) | 98.1 | 98 | 163% (active) | 151 | 165 | 116% (inactive) | 89.3% (inactive) | 105% (inactive) | 101 | 102 | 0.51 (inactive) |
| Cc1cccc(C)c1NC(=O)C(Cl)C(=O)c1ccccc1 (centres undefined) | 89.9% (inactive) | 87.6 | 82.5 | 241% (active) | 168 | 252 | 100% (inactive) | 101% (inactive) | 99.7% (inactive) | 95.4 | 87.8 | 0 (inactive) |
| CC(C(=O)NCCc1ccc(F)cc1)N1CCN(Cc2ccccc2)CC1 (centres undefined) | 96.5% (inactive) | 97 | 96.8 | 98.7% (inactive) | 100 | 101 | 102% (inactive) | 98.5% (inactive) | 95.2% (inactive) | 96.5 | 95.5 | – |
| Oc1ccc(Br)cc1/C=N/Nc1ccccn1 | 93.9% (inactive) | 92.3 | 83.8 | 263% (active) | 222 | 261 | 129% (inactive) | 91% (inactive) | 112% (inactive) | 113 | 98 | 1.31 (inactive) |
| COc1ccc(C(=O)NC(=S)NNC(=O)CCc2ccccc2)cc1 | 106% (inactive) | 104 | 106 | 188% (active) | 173 | 189 | 116% (inactive) | 87.7% (inactive) | 101% (inactive) | 104 | 93.3 | 0.3 (inactive) |
| Cc1ccc(CS(=O)(=O)c2ncc(Cl)c(C(=O)Nc3nnc(C(C)C)s3)n2)cc1 | 96.2% (inactive) | 96.1 | 94 | 108% (inactive) | – | 99.5 | 103% (inactive) | 100% (inactive) | 101% (inactive) | 94 | 100 | – |
